Test in all cases: NCI-60 one-dose screen, 48 h (100 = growth as untreated, 0 = no growth, -100 = all killed)
Common to all, as to details: 10 µM unless noted

The test system of experiment [1] is SR leukemia.
Experiment [2] relates to RPMI-8226 leukemia.
For experiment [3], the system named is OVCAR-8 ovarian.
In experiment [4] the test system is OVCAR-5 ovarian.
The test system of experiment [5] is OVCAR-4 ovarian.
Experiment [6] deals with SK-OV-3 ovarian.
Experiment [7] concerns IGROV1 ovarian.
Experiment [8] relates to OVCAR-3 ovarian.
Experiment [9] deals with HS 578T breast.
The test system of experiment [10] is NCI/ADR-RES ovarian.

Structures are written as SMILES. About 83,000 compounds went through this panel and 20% of them were active in at least one assay; those are over-represented in the sample as a whole.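 Testing used 96-well plates and a 48-hour single-concentration exposure. Example: -40 means 40% of the starting cells died.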 A number with no mark means an inactive call. Calls of active or inactive are those of the source. Rule for the calls: active = growth percent below 10; inactive = the rest.

Growth data for 26 molecules are collected here from PubChem BioAssay (NCI).

Turning to `COC(=O)C(OC(C)=O)C(OC(C)=O)c1ccc(OC)c(OC)c1` (stereo not given), the growth in experiment [1] is 90.9%; in [2], 103%; in [3], 103%; in [4] it was 108%; in experiment [5], 94.2%; in [6], 110%. The growth is 114% in experiment [7], 104% in [8], 110% in [9] and 94.1% in experiment [10].
Regarding `C[C@H]1[C@H](C)CC[C@]2(C(=O)Nc3ccc4ncccc4c3)CC[C@]3(C)C(=CC[C@@H]4[C@@]5(C)CCCNC(C)(C)[C@@H]5CC[C@]43C)[C@H]12`, the growth in [1] was -49.2% (active); in experiment [2] it was -42.3% (active); in [3], -80.5% (active); in experiment [4] it was 74.9%; in [5], 27.8%; in [6] it was 103%. Also, the growth is -73.3% (active) in [7], -45.1% (active) in [8], -53.3% (active) in experiment [9] and -48.6% (active) in [10].
With `CC1(C)CC(O)CCCCCCOc2c(CN)cccc2NC(=O)c2nc(cnc2N)-c2ccc(cc2)S1(=O)=O` (stereo not given), the growth in [1] was -16.8% (active); in experiment [2], -41.5% (active); in experiment [3], 23.5%; in [4] it was 68.4%; in experiment [5], -22.1% (active); in [6] it was 44.9%. The growth in experiment [7] was 9.31% (active); in experiment [8] it was -5.21% (active); in experiment [9], 13.2%; in experiment [10], 67.1%.
As for `CCOC(=O)Oc1c(OC)cc(C(=O)c2ccc(OC)c(O)c2OC)cc1OC`, the growth in [1] was 28%; in [2], 21%; in experiment [3], 28.5%; in experiment [4], 76.6%; in experiment [5] it was 75.3%; in experiment [6], 31.6%. Further, the growth in [7] was 41.8%; in experiment [8], -1.93% (active); in experiment [9], 14.7%; in [10] it was -9.66% (active).
`N=C(N)c1ccc(OCCCCCCCCCCOc2ccc(C(=N)N)cc2)cc1`: the growth was -60.4% (active) in [1]; -59.8% (active) in [2]; -74.5% (active) in [3]; -91.5% (active) in experiment [4]; -95.8% (active) in experiment [5]; -91.4% (active) in experiment [6]. Also, the growth in [7] is -80.7% (active); in experiment [8] it was -92.4% (active); in [9], -56.9% (active); in [10], 87.1%.
In the case of `COc1ccc(C/C(=C(\C)c2ccc(OCCN3CCCC3)cc2)c2ccc(OCCN3CCCC3)cc2)cc1`, the growth is -32.6% (active) in experiment [1]; -20.6% (active) in experiment [2]; 64.9% in experiment [3]; 77.8% in [4]; 81.5% in [5]; 90.8% in [6]. The growth is 64.1% in experiment [7], 29% in experiment [8], 66.7% in experiment [9] and 78.3% in [10].
Consider `COc1ccc(NC(N)=NCCCOc2ccc(F)cc2)cc1`, for which the growth in experiment [1] is 93.6%; in experiment [2] it was 86%; in experiment [3] it was 94.1%; in experiment [4] it was 92.1%; in [5] it was 70.1%; in experiment [6] it was 79.1%. Also, the growth in experiment [7] was 67.7%; in experiment [8], 99.9%; in experiment [9], 113%; in experiment [10] it was 99%.
Consider `COC(=O)C1=C(C(=O)ON)[C@@H]2C=C[C@@]1([C@@H](Cc1ccccc1)Nc1ccccc1)O2`, for which the growth in experiment [1] was 8.17% (active); in experiment [2], 21.7%; in experiment [3], 92.8%; in [4], 89%; in experiment [5], 79.9%; in [6], 107%. In addition, the growth in [7] was 85.6%; in experiment [8], -79.1% (active); in experiment [9], 109%; in [10] it was 89.8%.
In the case of `O=C(CCN1CCCC1)c1ccc([N+](=O)[O-])cc1`, the growth is 98% in [1]; 92.7% in [2]; 101% in experiment [3]; 102% in experiment [4]; 102% in experiment [5]; 101% in experiment [6]. In addition, the growth is 105% in experiment [7], 104% in [8], 112% in experiment [9] and 100% in experiment [10].
For `O=C1Nc2cc(-c3ccc(NC(=O)c4ccccc4)cc3)ccc2/C1=C/c1ccc[nH]1`, the growth was 29.7% in [1]; 101% in [2]; 101% in experiment [3]; 110% in experiment [4]; 70% in experiment [5]; 110% in [6]. The growth in experiment [7] is 95.3%; in [8], 93.9%; in experiment [9], 115%; in experiment [10], 90.1%.
With `O=C(/C=C(/C=C/c1csc2ccccc12)OB(F)F)/C=C/c1csc2ccccc12`, the growth in experiment [1] is 3.63% (active); in experiment [2], -12% (active); in experiment [3] it was -9.55% (active); in [4] it was 60.6%; in [5], -0.888% (active); in [6], 100%. Further, the growth in experiment [7] is 11.3%; in [8], -14.2% (active); in experiment [9], 3.47% (active); in [10], 18.3%.
With `O=C(c1ccccc1)N1N=C(c2ccc(-n3ccc(C(F)(F)F)n3)c(F)c2)CC1c1ccc[nH]1` (stereo not given), the growth was 104% in [1]; 101% in experiment [2]; 104% in [3]; 104% in experiment [4]; 116% in [5]; 141% in [6]. Further, the growth in experiment [7] was 108%; in experiment [8] it was 116%; in experiment [9], 107%; in experiment [10], 100%.
As to `CCCCCCNC(=O)Nc1ccc2cc3ccc(NC(=O)NCCCCCC)cc3nc2c1`, the growth in experiment [1] is -33% (active); in [2], 0.729% (active); in experiment [3], -82.7% (active); in experiment [4], 9.67% (active); in experiment [5] it was 56.9%; in experiment [6] it was 13.2%. In addition, the growth in experiment [7] was 11.4%; in [8], -5.6% (active); in experiment [9], -53.7% (active); in experiment [10] it was 100%.
For the molecule `Cc1cc(C)c(S(=O)(=O)Oc2ccccc2[N+](=O)[O-])c(C)c1`, the growth in experiment [1] is 15.7%; in experiment [2], 24.2%; in experiment [3], 29.8%; in experiment [4], 43.4%; in experiment [5], 42.9%; in [6] it was 41.2%. Further, the growth in experiment [7] was 30.2%; in [8], -24.1% (active); in [9], -16.4% (active); in [10] it was 8.3% (active).
Consider `O=C(O)c1ccc(-c2nn(-c3ccc(C(F)(F)F)cc3)cc2CNc2ccc(Oc3ccccc3)cc2)cc1`, for which the growth in experiment [1] is 60.7%; in experiment [2] it was 46.5%; in experiment [3], 69%; in [4], 103%; in [5], 90.3%; in [6], 135%. Also, the growth is 89% in [7], 92.5% in experiment [8], 95.7% in experiment [9] and 81.9% in experiment [10].
With `COc1ccc(CC(C)=C(c2ccc(OCCN3CCCCCC3)cc2)c2ccc(OCCN3CCCCCC3)cc2)cc1`, the growth in experiment [1] is -32.2% (active); in experiment [2], -57.9% (active); in experiment [3], -78.1% (active); in [4] it was -95.9% (active); in experiment [5] it was -83.9% (active); in experiment [6] it was -90.1% (active). Also, the growth was -77.8% (active) in experiment [7], -89.2% (active) in experiment [8], -61% (active) in experiment [9] and -90.3% (active) in [10].
Turning to `CNCCOc1nc2c3cnccc3cc(-c3cc(OC)c(OC)c(OC)c3)c2c2ccncc12`, the growth in [1] was -18.2% (active); in [2], -32% (active); in [3], -37.3% (active); in [4] it was -9.07% (active); in experiment [5], -2.03% (active); in experiment [6], -33.9% (active). Also, the growth is -16.3% (active) in [7], 1.62% (active) in [8], -25.7% (active) in [9] and -27.9% (active) in experiment [10].
Take `ClC1=C(Br)C(Br)(Br)C(=C(Br)Br)C1(Br)Br`: the growth was 44% in experiment [1]; 73.1% in [2]; 85.1% in experiment [3]; 110% in experiment [4]; 99.1% in experiment [5]; 118% in [6]. In addition, the growth in experiment [7] is 102%; in experiment [8], 75%; in experiment [9] it was 103%; in experiment [10], 110%.
`COc1ccc(CNCCN2C(=O)c3ccc4c5c(ccc(c35)C2=O)C(=O)N(CCNCc2ccc(OC)c(OC)c2OC)C4=O)c(OC)c1OC`: the growth was -23.2% (active) in experiment [1]; -25% (active) in experiment [2]; -9.78% (active) in experiment [3]; -60.1% (active) in experiment [4]; -94.1% (active) in experiment [5]; 58% in experiment [6]. For the same molecule, the growth is -29.9% (active) in [7], -42.8% (active) in experiment [8], -34.6% (active) in [9] and -3.82% (active) in [10].
Consider `O=C1c2ccc3c4c(ccc(c24)C(=O)N1CCCNCc1ccccc1)C(=O)N(CCCNCc1ccccc1)C3=O`, for which the growth in experiment [1] was -47.2% (active); in experiment [2], -36.7% (active); in experiment [3], -50.7% (active); in experiment [4] it was -20.6% (active); in experiment [5], -97.2% (active); in experiment [6], -11.4% (active). In addition, the growth in experiment [7] was -23.4% (active); in [8], -63.4% (active); in [9], -32.3% (active); in experiment [10], -26.5% (active).
As for `COc1cc2nc(-c3ccc(C(F)(F)F)cc3)cc(OCCCN3CCCC3)c2cc1OC`, the growth in experiment [1] was 19.4%; in experiment [2] it was 21.6%; in experiment [3], 48.7%; in experiment [4], 56.9%; in [5] it was 57.1%; in [6], 88.6%. The growth was 36.2% in experiment [7], 64.8% in experiment [8], 64.4% in experiment [9] and 46.4% in experiment [10].
On to `CCOC(=O)CSc1nc2ccccc2c(=O)n1Cc1ccc(S(N)(=O)=O)cc1`, for which the growth is 99.6% in experiment [1]; 98.2% in experiment [2]; 101% in experiment [3]; 97.5% in experiment [4]; 116% in [5]; 107% in [6]. Further, the growth was 105% in [7], 112% in experiment [8], 97.9% in experiment [9] and 104% in [10].
Turning to `CC1(C)CC(=O)C2=C(C1)N(c1ccc(F)cc1F)C(N)=C(C#N)C2c1cc(Br)ccc1F` (stereo not given), the growth in experiment [1] was 31%; in experiment [2] it was 80.6%; in [3], 86.7%; in [4], 107%; in experiment [5], 83.1%; in [6], 131%. Also, the growth was 94.3% in [7], 99.7% in experiment [8], 105% in [9] and 85.7% in experiment [10].
For `CCCOc1ccc(/C=N/Nc2cc(C)nc3ccc(Br)cc23)cc1`, the growth was -1.3% (active) in experiment [1]; 58.9% in experiment [2]; 88.2% in experiment [3]; 111% in [4]; 88.1% in [5]; 90.9% in [6]. The growth in [7] was 90.4%; in experiment [8], 99.8%; in experiment [9] it was 106%; in [10], 97.2%.
With `NC(=NCc1ccccc1)C(N=Nc1ccccc1)C(=O)NCc1ccccc1` (stereo not given), the growth in experiment [1] is 19.1%; in [2], 90.9%; in experiment [3] it was 31.1%; in experiment [4], 100%; in experiment [5], 76.5%; in [6], 95.6%. Further, the growth was 81.5% in experiment [7], 88.8% in experiment [8], 64% in experiment [9] and 50.2% in experiment [10].
As to `Cn1c2ccccc2c2c3c(c4c5ccccc5n(C)c4c21)C(=O)OC3`, the growth in [1] was 83.9%; in [2], 89.9%; in experiment [3], 98.6%; in [4], 95.9%; in experiment [5], 96.9%; in experiment [6], 100%. The growth was 78% in experiment [7], 102% in experiment [8], 97.4% in experiment [9] and 95.5% in experiment [10].
